The record followed here is the supplement of paper PMC8975748.

Each structure is given as a SMILES string. Counter-ions that a name gives are not always drawn. ± gives the standard deviation of the averaged measurements.

This experiment relates to Saccharomyces cerevisiae BY4741 SeMeCo community. As to the kind of experiment: mean cell size (pixel area) (pixels); higher = larger cells. Conditions: 10 µM; 24 h; SM minimal medium. An outline of the steps: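 Drug was acoustically predosed into 384-well plates to a final 10 µM in SM medium, and each well received 70 µl of Saccharomyces cerevisiae BY4741 diluted to OD600 = 0.3 from an overnight preculture at OD600 = 1.0. This four-plasmid fluorescent community carries one fluorescent marker per plasmid, and each plasmid complements one auxotrophy. After 24 h, the cells were fixed with paraformaldehyde and imaged by automated confocal microscopy, and Harmony analysis yielded mean cell pixel area per well. Each value is averaged over 3 replicates. Same SeMeCo high-content imaging drug screen: Selleck FDA-approved drugs at 10 µM, 24 h in SM medium, 384-well plates, 3 replicates.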
For the molecule `O=C(Nc1cc(Cl)cc(Cl)c1O)c1c(O)c(Cl)cc(Cl)c1Cl` [Oxyclozanide], the mean cell size stood at 12.2 ± 0.31.
Then `CCC1(c2ccccc2)C(=O)NCNC1=O` [Primidone], with 12.6 ± 0.23; and `O=c1[nH]c(=O)n([C@H]2C[C@H](O)[C@@H](CO)O2)cc1/C=C/Br` [Brivudine], with 12.41 ± 0.042; and `COCCOC(=O)C1=C(C)NC(C)=C(C(=O)OC(C)C)C1c1cccc([N+](=O)[O-])c1` (stereo not given) [Nimodipine], with 12.31 ± 0.09.
Then `CO[C@H]1/C=C/O[C@@]2(C)Oc3c(C)c(O)c4c(c3C2=O)C2=NC3(CCN(CC(C)C)CC3)NC2=C(NC(=O)/C(C)=C\C=C\[C@H](C)[C@H](O)[C@@H](C)[C@@H](O)[C@@H](C)[C@H](OC(C)=O)[C@@H]1C)C4=O` [Rifabutin], with 12.6 ± 0.21; and `CCCCC(F)(F)[C@@]1(O)CC[C@H]2[C@@H](CC(=O)[C@@H]2CCCCCCC(=O)O)O1` [Lubiprostone], with 12.6 ± 0.28; and `Cc1c(OCC(F)(F)F)ccnc1C[S+]([O-])c1nc2ccccc2[nH]1` (stereo not given) [Lansoprazole], with 12.5 ± 0.14.
Then `C[C@]1(COc2ccc(N3CCC(Oc4ccc(OC(F)(F)F)cc4)CC3)cc2)Cn2cc([N+](=O)[O-])nc2O1` [Delamanid], with 12.1 ± 0.19.
As for `COc1ccc([C@@H]2Sc3ccccc3N(CCN(C)C)C(=O)[C@@H]2OC(C)=O)cc1` [Diltiazem HCl], the mean cell size was 12.5 ± 0.27.
The molecule `COc1ccc2c(c1)C(=O)N(CCc1ccc(S(=O)(=O)NC(=O)NC3CCCCC3)cc1)C(=O)C2(C)C` [Gliquidone] returned a mean cell size of 12.5 ± 0.12.
As for `O=C1CC2(CCCC2)CC(=O)N1CCCCN1CCN(c2ncccn2)CC1` [Buspirone HCl], the mean cell size is 12.4 ± 0.25.
Then `N[C@@H]1CCCCN(c2c(F)cc3c(=O)c(C(=O)O)cn(C4CC4)c3c2Cl)C1` [Besifloxacin HCl], with 12 ± 0.16; and `Nc1nc(O)c2ncn(CCC(CO)CO)c2n1` [Penciclovir], with 12.4 ± 0.4.
As for `OCCN1CCN(CC/C=C2/c3ccccc3Sc3ccc(C(F)(F)F)cc32)CC1` [Flupenthixol dihydrochloride], the mean cell size worked out at 12.24 ± 0.076.
Take `CO/N=C(\C(=O)N[C@@H]1C(=O)N2C(C(=O)O)=CCS[C@H]12)c1csc(N)n1` [Ceftizoxime sodium]: the mean cell size was determined as 12.3 ± 0.25.
Then `CN(C)CCC=C1c2ccccc2C(C)(C)c2ccccc21` [Melitracen hydrochloride], with 12 ± 0.24; and `COc1cc(Cc2cnc(N)nc2N)cc(OC)c1OC` [Trimethoprim], with 12.4 ± 0.14; and `C[C@@H](O)[C@H]1C(=O)N2C(C(=O)[O-])=C(SC3Cn4cnc[n+]4C3)[C@H](C)[C@H]12` (stereo not given in full) [Biapenem], with 12.11 ± 0.1.
Then `CCCCCc1ccc(C)cc1O` [Amylmetacresol], with 12.4 ± 0.14; and `CC[C@H]1OC(=O)C[C@@H](O)[C@H](C)[C@@H](O[C@@H]2O[C@H](C)[C@@H](O[C@H]3C[C@@](C)(O)[C@@H](O)[C@H](C)O3)[C@H](N(C)C)[C@H]2O)[C@@H](CC=O)C[C@@H](C)C(=O)/C=C/C(C)=C/[C@@H]1CO[C@@H]1O[C@H](C)[C@@H](O)[C@@H](OC)[C@H]1OC` [Tylosin tartrate], with 12.45 ± 0.055.
In the case of `CC1(C)[C@H](C(=O)O)N2C(=O)C[C@H]2S1(=O)=O` [Sulbactam sodium], the mean cell size stood at 12.54 ± 0.013.
Then `CCN(Cc1ccncc1)C(=O)C(CO)c1ccccc1` (stereo not given) [Tropicamide], with 12.48 ± 0.099; and `Cn1c(=O)c2c(ncn2CC(O)CO)n(C)c1=O` (stereo not given) [Dyphylline], with 12.55 ± 0.12; and `CCC(=O)c1c(O)cc(O)cc1O` [Flopropione], with 12.5 ± 0.18.
Then `COC(=O)C1=C(C)NC(C)=C(C(=O)OCCN2CCN(C(c3ccccc3)c3ccccc3)CC2)C1c1cccc([N+](=O)[O-])c1` (stereo not given) [Manidipine 2HCl], with 12 ± 0.3; and `CC1(C)[C@H](C(=O)O)N2C(=O)C[C@H]2S1(=O)=O` [Sulbactam], with 12.3 ± 0.16; and `CCOc1cc(N)c([N+](=O)[O-])cc1C(=O)NC1CCN(CC2CC=CCC2)CC1` (stereo not given) [Cinitapride Hydrogen Tartrate], with 12.3 ± 0.2.
Then `Cc1nc(Nc2ccc(F)cc2)nc(N2CCc3ccccc3C2C)c1C` (stereo not given) [Revaprazan Hydrochloride], with 11.4 ± 0.18; and `Clc1ccccc1C(c1ccccc1)(c1ccccc1)n1ccnc1` [Clotrimazole], with 11.89 ± 0.097.
Consider `COC(=O)Nc1nc2cc(Sc3ccccc3)ccc2[nH]1` [Fenbendazole], for which the mean cell size was 12.3 ± 0.23.
`CCCN[C@H]1CCc2nc(N)sc2C1` [Pramipexole 2HCl Monohydrate] gave a mean cell size of 12.56 ± 0.054.
For `C=CCN1CCCC1CNC(=O)c1cc2nn[nH]c2cc1OC` (stereo not given) [Alizapride HCl], the mean cell size is 12.3 ± 0.14.
Then `CS(=O)(=O)c1ccc([C@@H](O)[C@@H](CF)NC(=O)C(Cl)Cl)cc1` [Florfenicol], with 12.4 ± 0.26.
Then `CC(C(=O)O)c1ccc2c(c1)[nH]c1ccc(Cl)cc12` (stereo not given) [Carprofen], with 13.82 ± 0.13.
Then `CO/N=C(\C(=O)N[C@@H]1C(=O)N2C(C(=O)O)=C(COC(C)=O)CS[C@H]12)c1csc(N)n1` [Cefotaxime sodium], with 12.36 ± 0.028; and `NC(=NCCCCCCN=C(N)N=C(N)Nc1ccc(Cl)cc1)N=C(N)Nc1ccc(Cl)cc1` [Chlorhexidine?2HCl], with 11.38 ± 0.084; and `Nc1nc(N)nc(-c2cc(Cl)ccc2Cl)n1` [Irsogladine], with 12.2 ± 0.19.
With `CO[C@H]1C[C@@H]2CC[C@@H](C)[C@@](O)(O2)C(=O)C(=O)N2CCCC[C@H]2C(=O)O[C@H]([C@H](C)C[C@@H]2CC[C@@H](OP(C)(C)=O)[C@H](OC)C2)CC(=O)[C@H](C)/C=C(\C)[C@@H](O)[C@@H](OC)C(=O)[C@H](C)C[C@H](C)/C=C/C=C/C=C/1C` [Ridaforolimus (Deforolimus, MK-8669)], the mean cell size stood at 14.2 ± 0.11.
Then `CC(C)COc1ccc(CNC(=O)N(Cc2ccc(F)cc2)C2CCN(C)CC2)cc1` [Pimavanserin], with 12.4 ± 0.25; and `Cc1c(C(N)=O)cc([N+](=O)[O-])cc1[N+](=O)[O-]` [Dinitolmide], with 12.4 ± 0.22.
